Test results reported in PubChem BioAssay (Tox21).
The source made the active and inactive calls. A call without a number means that no potency is given here. Calls follow the shape of the full dose curve.

target: Muscarinic acetylcholine receptor M1 (Homo sapiens) (UniProt P11229); assay: Cholinergic receptor muscarinic 1 (CHRM1) small molecule agonists, cell-based qHTS assay (AID 1963589); details: CHRM1-CHO cells, agonist mode, calcium flux fluorescence; series mostly up to 76.8 µM; also: nearly all actives have a fitted effect of over 35% in size
Source text: National Center for Advancing Translational Sciences [NCATS]
Division of Preclinical Innovation [DPI]
U.S. Environmental Protection Agency [EPA]
National Institutes of Environmental Health Sciences [NIEHS]
National Toxicology Program [NTP]
U.S. Food and Drug Administration [FDA]
The CHRM1 is a muscarinic receptor. This receptor plays a crucial role in learning and memory processes and has long been identified as a promising therapeutic target for the improvement of cognitive decline in Alzheimer's disease (AD). The CHRM1-CHO cell line stably expressing human muscarinic acetylcholine receptor M1 (CHRM1) can be used for screening agonists and antagonists of interactions between CHRM1 and its ligands. The CHRM1-CHO Calcium Flux Assay is a homogeneous fluorescence-based assay for detecting the intracellular calcium level using FDSS kinetic plate reader system.
CHRM1-CHO cells were dispensed at 1000 cells/3uL/well in 1536-well black-clear bottom plates using a Multidrop Dispenser. After the assay plates were incubated at a 37 C/5% CO2 incubator for 18 h, 3 uL of Dye Loading Buffer was transferred to the assay plate by a Flying Reagent Dispenser. The assay plates were incubated at 37 C for 1h. For agonist mode, 23 nL of compounds dissolved in DMSO, positive controls or DMSO only was transferred to the assay plate by a pin tool. […] Each test compound was measured at 15 concentrations in three independent runs.

Muscarinic acetylcholine receptor M1 (Homo sapiens), sequence (P11229 whole entry, looked up): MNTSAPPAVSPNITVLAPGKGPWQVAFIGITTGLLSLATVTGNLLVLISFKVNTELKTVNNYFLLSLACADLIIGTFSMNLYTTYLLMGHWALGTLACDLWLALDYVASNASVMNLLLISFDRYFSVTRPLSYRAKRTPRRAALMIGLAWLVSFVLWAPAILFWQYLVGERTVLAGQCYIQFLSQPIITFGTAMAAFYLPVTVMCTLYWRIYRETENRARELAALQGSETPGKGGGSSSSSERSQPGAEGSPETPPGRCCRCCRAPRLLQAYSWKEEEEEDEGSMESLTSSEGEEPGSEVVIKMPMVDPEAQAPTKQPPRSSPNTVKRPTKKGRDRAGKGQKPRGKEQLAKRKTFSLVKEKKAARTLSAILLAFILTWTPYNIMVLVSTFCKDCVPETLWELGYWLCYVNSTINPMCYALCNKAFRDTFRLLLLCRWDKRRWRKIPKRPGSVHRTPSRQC

**Q.** `Nc1ccc(F)c([N+](=O)[O-])c1` was tested. Which Potency did it give?
**A.** The Potency was “inactive”.

**Q.** With `CCCCCN=C(N)N/N=C/c1c[nH]c2ccc(OC)cc12` as the compound, how does the Potency read?
**A.** The Potency was “inactive”.

**Q.** Which Potency does the source give for `O=C(O)C(=O)Cc1c[nH]c2ccccc12` here?
**A.** The Potency was “inactive”.

**Q.** Which Potency does the source give for `CCN(CC)c1ccc(N)cc1` here?
**A.** The Potency was “inactive”.

**Q.** How did the Potency turn out when `Nc1ccc(C(=O)Oc2ccccc2)c(O)c1` was run?
**A.** Its Potency is “inactive”.

**Q.** With `COc1ccc(CN2CCN(C(c3ccc(F)cc3)c3ccc(F)cc3)CC2)c(OC)c1OC` as the compound, how does the Potency read?
**A.** Its Potency is “inactive”.

**Q.** How did the Potency turn out when `O=C(OCC(O)CO)c1ccccc1Nc1ccnc2c(C(F)(F)F)cccc12` (stereo not given) was run?
**A.** The Potency was “inactive”.

**Q.** For `CCNc1nc(NC(C)(C)C)nc(OC)n1`, which Potency is on record?
**A.** The Potency was “inactive”.

**Q.** How did the Potency turn out when `NS(=O)(=O)c1cc(C(=O)O)cc(N2CCCC2)c1Oc1ccccc1` was run?
**A.** The Potency was “inactive”.

**Q.** With `N#C/C(=C1\SCC(c2ccccc2Cl)S1)n1ccnc1` (stereo not given) as the compound, how does the Potency read?
**A.** The Potency was “inactive”.

**Q.** `NC(CO)C(=O)NNCc1ccc(O)c(O)c1O` (stereo not given) was tested. Which Potency did it give?
**A.** The Potency was “inactive”.

**Q.** `CCOC(=O)CC(=O)c1cc(F)c(Cl)nc1Cl` was tested. Which Potency did it give?
**A.** Its Potency is “inactive”.

**Q.** `C#CC(C)(CC)OC(=O)c1ccccc1C(=O)O` (stereo not given) was tested. Which Potency did it give?
**A.** Its Potency is “inactive”.

**Q.** Which Potency does the source give for `C=CCOC(=O)/C=C\C(=O)OCC=C` here?
**A.** The Potency was “inactive”.

**Q.** With `CCC(C)N(C)C(=O)c1cc2ccccc2c(-c2ccccc2Cl)n1` (stereo not given) as the compound, how does the Potency read?
**A.** Its Potency is “inactive”.

**Q.** How did the Potency turn out when `C=C(C)C(=O)OC1CC(C)CC(C)(C)C1` (stereo not given) was run?
**A.** The Potency was “inactive”.

**Q.** For `Cc1ccc2sc3cccc(C)c3c2c1`, which Potency is on record?
**A.** The Potency was “inactive”.

**Q.** How did the Potency turn out when `CCOC(=N)CC(=O)OCC` was run?
**A.** The Potency was “inactive”.

**Q.** Which Potency does the source give for `CN(C)CCc1c[nH]c2ccc(C[C@H]3COC(=O)N3)cc12` here?
**A.** Its Potency is “inactive”.

**Q.** How did the Potency turn out when `S=C1NC=NC2N=CNC12` (stereo not given) was run?
**A.** The Potency was “inactive”.

**Q.** `CC(C)(C)C1(CCc2ccc(Cl)cc2)CO1` (stereo not given) was tested. Which Potency did it give?
**A.** Its Potency is “inactive”.

**Q.** `CCN(CC)c1ccc(C=O)cc1` was tested. Which Potency did it give?
**A.** Its Potency is “inactive”.

**Q.** For `CCN(CC)C(=O)N1CCN(C)CC1`, which Potency is on record?
**A.** Its Potency is “inactive”.

**Q.** `O=C(O)COCC(=O)O` was tested. Which Potency did it give?
**A.** The Potency was “inactive”.

**Q.** `CC(=O)c1cccnc1` was tested. Which Potency did it give?
**A.** The Potency was “inactive”.

**Q.** With `Cc1c(N=C=O)cccc1N=C=O` as the compound, how does the Potency read?
**A.** Its Potency is “inactive”.

**Q.** `CCOCCOCCOC(C)=O` was tested. Which Potency did it give?
**A.** Its Potency is “inactive”.

**Q.** For `CCCCCCCCCCCCCC(=O)OCC(O)CO` (stereo not given), which Potency is on record?
**A.** The Potency was “inactive”.

**Q.** How did the Potency turn out when `CC1=CC(=O)CC(C)(C)C1=O` was run?
**A.** Its Potency is “inactive”.

**Q.** How did the Potency turn out when `CC(=O)Nc1ccn(C2COC(COC(=O)c3ccccc3)O2)c(=O)n1` (stereo not given) was run?
**A.** Its Potency is “inactive”.

**Q.** Which Potency does the source give for `C=CCn1c(=O)n([C@@H]2O[C@H](CO)[C@@H](O)[C@H]2O)c2nc(N)[nH]c(=O)c21` here?
**A.** The Potency was “inactive”.

**Q.** How did the Potency turn out when `CCCCCCCC/C=C\CCCCCCCCOCCO` was run?
**A.** The Potency was “inactive”.

**Q.** For `CN1CN(C)CN(C)C1`, which Potency is on record?
**A.** Its Potency is “inactive”.

**Q.** `C[N+]1(C)CCCC(OC(=O)C(O)(c2ccccc2)c2ccccc2)C1` (stereo not given) was tested. Which Potency did it give?
**A.** The Potency was “inactive”.

**Q.** Which Potency does the source give for `O=S1(=O)c2cccc3cccc(c23)N1CCCN1CCN(c2ccc(F)cc2)CC1` here?
**A.** The Potency was “inactive”.

**Q.** How did the Potency turn out when `C[N+](C)(C)CCCCCCCCCC[N+](C)(C)C` was run?
**A.** Its Potency is “inactive”.

**Q.** For `NC(=O)N(O)[C@@H]1C=C[C@H](Oc2cccc(Oc3ccc(F)cc3)c2)C1`, which Potency is on record?
**A.** Its Potency is “inactive”.

**Q.** For `O=C(O)c1cccc(Cl)n1`, which Potency is on record?
**A.** Its Potency is “inactive”.

**Q.** `COc1ccc(CN(CCN(C)C)c2ncccn2)cc1` was tested. Which Potency did it give?
**A.** Its Potency is “inactive”.

**Q.** How did the Potency turn out when `N#Cc1ccc(C/C(=N/NC(=O)Nc2ccc(OC(F)(F)F)cc2)c2cccc(C(F)(F)F)c2)cc1` was run?
**A.** Its Potency is “inactive”.
